Screening results: PubChem BioAssay, The Scripps Research Institute Molecular Screening Center
S1P1 ag = S1P1 (human) receptor agonism; P21453; AID 1044; 16,000 compounds, 1.5% hits; activation, % at 4.5 µM; S1P1 agonist cell-based reporter assay; in the data active = activation above about 80%
rat GALR2 agon = activates the rat galanin receptor 2 | O08726 | cell-based GALR2 agonist screen | activation, % at 10 µM | 16,000 compounds, 0.5% hits | AID 833; in the data active = activation above about 15%
Target sequence (O08726 whole entry, looked up): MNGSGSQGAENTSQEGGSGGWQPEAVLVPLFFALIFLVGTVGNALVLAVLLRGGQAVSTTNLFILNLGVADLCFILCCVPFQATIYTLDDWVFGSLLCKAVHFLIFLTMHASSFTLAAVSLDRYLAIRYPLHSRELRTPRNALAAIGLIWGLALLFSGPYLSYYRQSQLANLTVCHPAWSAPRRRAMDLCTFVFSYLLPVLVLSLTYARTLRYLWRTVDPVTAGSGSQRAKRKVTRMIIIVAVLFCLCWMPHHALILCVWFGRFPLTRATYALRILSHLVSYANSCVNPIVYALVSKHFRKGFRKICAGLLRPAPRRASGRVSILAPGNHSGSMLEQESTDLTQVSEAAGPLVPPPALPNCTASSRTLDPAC
TLR4-MyD88 inh = TLR4-MyD88 interaction inhibition | O00206 | Cell-based TLR4-MyD88 binding inhibition assay | inhibition, % at 10 µM | 16,000 compounds, 0.06% hits; in the data active = inhibition above about 45%
NOTCH ag = NOTCH pathway agonism; NOTCH signaling luciferase reporter cells, luminescence; activation, % at 2.5 µM; 15,000 compounds, 0.4% hits; AID 434982; in the data active = activation above about 2.2%
* marks the source's active call; other numbers are inactive results; . = not tested or not shown. Most compounds without a hit are left out; they make up all but 2.4% or so of the library.

SMILES	S1P1 ag	rat GALR2 agon	TLR4-MyD88 inh	NOTCH ag
COC(=O)C1=C(N)Oc2ccccc2C1C(C#N)C#N (stereo not drawn)	35.5	-2.1	3.3	-0.5
CC(C)(C)C(C)(C#N)Nc1ccc(Cl)cc1 (stereo not drawn)	-5.6	45.3*	8.4	0.7
Cn1nc(-c2ccc(C=C(C#N)C#N)s2)cc1C(F)(F)F	-24.8	-10.0	-8.2	0.1
CC1CC(=O)c2c(F)c(F)cc3c(=O)c(C(=O)O)cn1c23 (stereo not drawn)	-4.0	-4.7	0.7	-0.1
O=C1CSCC(=O)N1c1csc(C(F)(F)F)c1-c1ccccc1	100.0*	-5.3	1.1	0.0
Cc1cc(C(=O)NNS(=O)(=O)c2cccc3cccnc23)nn1C(C)(C)C	4.9	-7.8	-5.3	3.2*
O=c1ccc([N+](=O)[O-])cn1C1CCCCO1 (stereo not drawn)	94.5*	-3.5	21.8	-0.6
O=C(c1ccc(OC(F)(F)F)cc1)c1ncc[nH]1	-15.6	-5.1	10.1	-0.2
O=[N+]([O-])c1ccc(N2CCCC2)c(Cn2ccnc2)c1	-3.9	-6.2	-0.7	-0.3
COc1ccc(/C=C(\C#N)C(N)=S)cc1	108.8*	-0.1	14.1	-1.1
O=C(CSCCS(=O)(=O)c1ccccc1)NNS(=O)(=O)c1ccc(Cl)s1	-8.0	-4.3	0.3	-0.5
Cc1nc(-c2sc3ccc(Cl)cc3c2C)cs1	-16.3	-7.7	1.6	-0.5
N#Cc1cccc(N=C(N)N=C(N)N)c1	3.6	-6.9	-3.8	-0.1
CN1C2CCC1CC(NC(=O)CS(=O)(=O)c1ccc(F)cc1F)C2 (stereo not drawn)	-14.3	-7.2	-29.1	0.4
O=[N+]([O-])c1c(NCc2ccco2)ncnc1NCc1ccco1	-1.3	-5.1	-5.5	.
N#Cc1cccc(CSc2ccc(Cl)cc2)c1	-4.2	-6.1	-2.7	-0.1
O=c1[nH]c2c(nnn2Cc2ccccc2Cl)c(=O)n1-c1cccc(Cl)c1	8.3	-5.2	.	-0.1
CCOC(=O)c1ccc(Oc2ccc(Cl)cc2Cl)c([N+](=O)[O-])c1	93.5*	-3.8	0.3	-0.8
O=C(/C=C/c1cc(-c2ccccc2)c(C(F)(F)F)s1)c1cccs1	100.5*	2.2	-34.3	.
Cc1cc(C(=O)NCc2ccc3c(c2)OCCCO3)nn1C	5.6	-6.0	2.7	-0.3
O=c1c2cc([N+](=O)[O-])ccc2oc2ncccc12	-9.9	-8.6	2.4	3.0*
CSc1nc(CSc2ccc(Cl)cc2)nc(C2CC2)c1C#N	-0.6	-10.0	-3.1	1.0
O=S(=O)(Oc1ccc(Cl)cc1)c1csc(C(F)(F)F)c1-c1ccccc1	-8.9	-10.2	2.8	-0.5
Cc1nn(-c2ccccc2)nc1C(=O)Sc1ccccn1	8.7	-2.5	0.2	-0.1
O=C(Nc1ccccn1)c1cc(-c2ccccc2)c(C(F)(F)F)s1	87.3*	-9.9	-6.5	0.1
SMILES	S1P1 ag	rat GALR2 agon	TLR4-MyD88 inh	NOTCH ag
Cn1sc(=O)c2cc(S(=O)(=O)Nc3ccccc3N3CCCCC3)ccc21	-2.7	15.9*	-6.6	-5.7
CC(=NCc1ccc2c(c1)OCO2)c1ccccc1O	4.8	-5.5	-7.5	2.4*
Cc1cc(C(=O)NNC(=O)c2ccco2)nn1C(C)(C)C	0.0	-3.6	4.3	-0.8
Cc1nn(-c2ccccc2)nc1C(=O)NNC(=O)NC(=O)c1ccccc1Cl	16.4	-6.1	22.1	-0.6
C/C=C/C=N/NC(=O)N/N=C/C=C/C	-10.4	-7.2	-6.1	3.0*
O=[N+]([O-])c1ccc(N2CCN(c3ccc([N+](=O)[O-])cc3CO)CC2)c(CO)c1	82.3*	-5.8	3.4	-0.4
CC(C)Nc1c(-c2ccccc2)oc2ccc(C(=O)O)cc2c1=O	-1.8	28.3*	-10.8	-0.1
C/S(=N\S(=O)(=O)c1ccc(Cl)cc1)c1sc(Cl)c2c1C(=O)CC(C)(C)C2 (stereo not drawn)	82.6*	-3.0	-11.9	0.0
O=C(NNc1c(Cl)cncc1Cl)c1ccc(F)cc1F	3.6	-3.2	4.2	-5.5
S=C(NCc1ccco1)Nc1cccnc1	119.7*	-8.2	3.7	-0.1
Cn1ncc2c(Sc3cccc4ccccc34)ncnc21	3.4	-2.5	2.2	0.0
CN1C2CCC1CC(NC(=O)CSCc1ccc(Cl)cc1Cl)C2 (stereo not drawn)	-2.2	51.2*	-10.8	-0.2
O=C(CSc1nncn1-c1ccc(C(F)(F)F)cc1)c1cc2ccccc2o1	8.1	-4.6	7.9	-0.5
CCN(CC)c1ccc(N=Nc2ccc(Br)cn2)c(O)c1	85.5*	-9.6	-2.2	-0.5
C(=C\c1nn[nH]n1)/c1ccccc1	-10.6	-5.5	-12.3	0.1
Cn1nc(C(C)(C)C)cc1C(=O)NCc1ccc2c(c1)CCO2	80.2*	-9.4	4.2	-0.5
N#C/C(=C\Nc1ccc2c(c1)OCCO2)C(=O)c1ccc(Cl)cc1	84.8*	-2.3	2.7	-5.8
COc1ccc(CSCC(=O)c2ccc(Cl)c(Cl)c2)c(Cl)c1OC	-19.5	-5.9	-4.2	0.0
COC(=O)c1c(N)cccc1F	-9.3	-7.8	0.0	-0.3
O=C(NCc1cc(F)cc2c1OCOC2)c1ccno1	-20.6	-4.2	9.7	0.0
COc1ccc(/C(C#N)=C/c2ccc3c(c2)OCO3)cc1	8.7	-5.4	2.6	-0.2
O=C(Nc1cc(-c2cccs2)nn1-c1ccc(F)cc1)C1CCC1	-3.5	-8.0	0.5	-0.6
Cc1nn(-c2ccccc2)nc1C(=O)NNC(=O)CSCc1cccc2ccccc12	89.4*	-8.4	0.8	-0.4
Fc1ccc(CSc2nnc(-c3ccncc3)s2)cc1	101.0*	-2.5	10.9	-0.1
CCOC(=O)C1CCN(S(=O)(=O)c2ccc(-c3ccon3)s2)CC1	12.3	3.5	-5.1	-0.1
SMILES	S1P1 ag	rat GALR2 agon	TLR4-MyD88 inh	NOTCH ag
O=C1Nc2ccc(OC(F)(F)F)cc2C1=O	7.7	25.8*	10.0	-0.4
Cc1nccc(-c2cccc(N/N=C(\C#N)S(=O)(=O)c3ccccn3)c2)n1	-2.2	-7.1	-6.2	0.1
Cc1cc(OCc2ccccc2)ccc1[N+](=O)[O-]	4.3	-6.2	16.2	2.5*
Cc1ccc([N+](=O)[O-])c(NS(=O)(=O)c2cc(Cl)c(Cl)cc2Cl)c1	87.3*	-6.7	2.5	1.0
c1csc(-c2nn[nH]n2)c1	5.3	-6.0	9.0	2.9*
CCOC(=O)NC(=S)Nc1ccc(C(C)(C)C)cc1	-16.1	-5.9	-10.3	-0.2
N/C(=N\OC(=O)c1ccc(OCC(F)(F)F)nc1)c1cccc(Cl)c1	94.7*	-6.2	-8.2	-0.6
O=C1NNC(SCc2ccc(Br)cc2)=Nc2ccccc21	96.5*	-6.1	-8.0	-0.6
O=C(Nc1ccc(Oc2cccc(C(F)(F)F)c2)nc1)c1ccc2c(c1)CCO2	90.1*	-1.0	-5.7	-0.9
CSc1nc(-c2cccs2)cc(C(F)(F)F)c1C#N	-13.4	31.0*	-6.0	0.0
CC(=O)Nc1cccc(OCCCNS(=O)(=O)c2cn(C)c(C)n2)c1	-6.3	-11.0	3.2	.
COC(=O)c1sccc1NC(=O)c1ccc(Cl)cc1Cl	-11.0	0.9	-4.9	0.2
Cc1noc(C)c1C(=O)N1CCN(c2ncc(C(F)(F)F)cc2Cl)CC1	-0.8	-6.3	3.7	0.0
O=C(Nc1ccccc1)Nc1ccc(Oc2cccc(C(F)(F)F)c2)nc1	86.7*	-6.4	2.3	-0.5
Cn1cnc(S(=O)(=O)NCCN2CCNC2=O)c1	9.9	-10.9	13.0	-0.3
